Test [1] in a line: liver-stage malaria parasite growth inhibition, primary screen, cell-based, HepG2, luciferase luminescence, HepG2 viability (AID 624349).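 Note: 100% = mean of DMSO negative control wells on the same plate.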 The note with it: P. berghei liver stage in HepG2, luciferase luminescence, concentration not given here; parasite load remaining: stronger effect = lower value; viability: measured here: HepG2 viability without parasites.
Test [2] relates to Hepatitis C virus NS3 helicase. Description: HCV NS3 helicase inhibitors, primary screen, biochemical, fluorescence polarization, LOPAC1280 library (AID 687035; in the data active = inhibition above about 37%). The following applies: Purified HCV NS3 helicase, Cy5-dT15 ssDNA binding fluorescence polarization; stronger effect = higher value; concentration not given here.
The nature of test [3]: Cy5 fluorescence quenching or enhancement artefacts, artefact control for HCV NS3 helicase inhibitor project, biochemical, LOPAC1280 (AID 687037; call rule not given here). The note with it: Cy5-DNA-NS3h complex fluorescence interference counterscreen.
A short description of test [4]: stimulators of nuclear beta-catenin in C2C12, primary screen, imaging, WNT3A-conditioned medium, mouse C2C12, NPC library (AID 1117326; in the data active = nuclear beta-catenin stimulation mostly above about 4.2%, no sharp cut-off; inactive = mostly below about 10%). The following applies: stronger effect = higher value.

Each structure is given as a SMILES string. Where “and” joins values, the source holds several entries; their conditions need not be identical. Equal entries are not always repeated. A structure can be active in one record and inactive in another. Calls of active or inactive are those of the source. Cut-off read from the data, not from the text of the source, unless noted: active = parasite load remaining mostly below about 12% (no sharp cut-off); inactive = mostly above about 10%.

Take `Clc1ccc(C(c2ccccc2Cl)C(Cl)Cl)cc1` (centres undefined): in test [1], the parasite load remaining was 2.27% (inactive) and the viability was found to be 80.1%. The inhibition in test [2] was -4% (inactive). Further, the fluorescence ratio (interference) in test [3] is 0.9 (inactive). Moreover, the nuclear beta-catenin stimulation in test [4] (at 10 µM) was 4.5% (inactive). In test [4] (stimulation, at 2 µM), the nuclear beta-catenin stimulation turned out to be 0.2%.

Regarding `CC(=O)N[C@@H](CS)C(=O)O`, in test [1], the parasite load remaining is 106% (inactive) and 79.1% (inactive); the viability is 72.7% and 91.5%. Also, the inhibition in test [2] was 0% (inactive). For the same compound, in test [3], the fluorescence ratio (interference) is 0.9 (inactive). For the same compound, in test [4] (at 10 µM), the nuclear beta-catenin stimulation was 2.6% (inactive). Further, the nuclear beta-catenin stimulation in test [4] (stimulation, at 2 µM) is -1.4%.

In the case of `CC1(C)NC(=O)N(c2ccc([N+](=O)[O-])c(C(F)(F)F)c2)C1=O`, in test [1], the parasite load remaining is 54.2% (inactive) and 50.4% (inactive) and 7.05% (inactive); the viability was 92.2% and 99% and 125%. Moreover, the inhibition in test [2] was -2% (inactive). For the same compound, the fluorescence ratio (interference) in test [3] is 1 (inactive). For the same compound, the nuclear beta-catenin stimulation in test [4] (at 10 µM) was -0.3% (inactive). Besides, in test [4] (stimulation, at 2 µM), the nuclear beta-catenin stimulation came out at 2.1%.

For `CCOC(=O)C(C)(C)Oc1ccc(Cl)cc1`, in test [1], the parasite load remaining is 56.5% (inactive) and 51.6% (inactive); the viability is 100% and 144%. Also, the inhibition in test [2] was -5% (inactive). Besides, the fluorescence ratio (interference) in test [3] was 1 (inactive). Also, in test [4] (at 10 µM), the nuclear beta-catenin stimulation was 0% (inactive). In test [4] (stimulation, at 2 µM), the nuclear beta-catenin stimulation is 1.6%.

Consider `Cc1ccc(C(=O)Nc2ccc(S(=O)(=O)O)c3cc(S(=O)(=O)O)cc(S(=O)(=O)O)c23)cc1NC(=O)c1cccc(NC(=O)Nc2cccc(C(=O)Nc3cc(C(=O)Nc4ccc(S(=O)(=O)O)c5cc(S(=O)(=O)O)cc(S(=O)(=O)O)c45)ccc3C)c2)c1`, for which, in test [1], the parasite load remaining was 42.8% (inactive) and 57% (inactive); the viability is 89.5% and 106%. Moreover, in test [2], the inhibition is 96% (active). The fluorescence ratio (interference) in test [3] is 1 (inactive). Besides, the nuclear beta-catenin stimulation in test [4] (at 10 µM) was -3.6% (inactive). Moreover, the nuclear beta-catenin stimulation in test [4] (stimulation, at 2 µM) is -0.5%.

In the case of `NCCS`, in test [1], the parasite load remaining was 22.7% (inactive) and 38.2% (inactive); the viability is 94.3% and 106%. Further, the inhibition in test [2] is -2% (inactive). Further, in test [3], the fluorescence ratio (interference) was 1 (inactive). Moreover, the nuclear beta-catenin stimulation in test [4] (at 10 µM) was 0.2% (inactive). For the same compound, the nuclear beta-catenin stimulation in test [4] (stimulation, at 2 µM) came to 3.8%.

As to `CC(=O)O[C@]1(C(C)=O)CC[C@H]2[C@@H]3C=C(Cl)C4=CC(=O)[C@@H]5C[C@@H]5[C@]4(C)[C@H]3CC[C@@]21C`, in test [1], the parasite load remaining was 8.85% (inactive) and the viability worked out at 69%. Moreover, the inhibition in test [2] is -1% (inactive). Moreover, in test [3], the fluorescence ratio (interference) is 0.9 (inactive). For the same compound, the nuclear beta-catenin stimulation in test [4] (at 10 µM) is 1.2% (inactive). For the same compound, the nuclear beta-catenin stimulation in test [4] (stimulation, at 2 µM) worked out at 1.7%.

Regarding `Cc1cc(N)c2ccccc2[n+]1CCCCCCCCCC[n+]1c(C)cc(N)c2ccccc21`, in test [1], the parasite load remaining was 4.91% (inactive) and -3.56% (inactive) and 27.5% (inactive); the viability was 97.2% and 73.1% and 69.2%. The inhibition in test [2] was 2% (inactive). For the same compound, the fluorescence ratio (interference) in test [3] is 0.9 (inactive). The nuclear beta-catenin stimulation in test [4] (at 10 µM) is 25% (inactive). The nuclear beta-catenin stimulation in test [4] (stimulation, at 2 µM) is -0.1%.

On to `COc1cc2c(cc1OC)-c1cc(=Nc3c(C)cc(C)cc3C)n(C)c(=O)n1CC2`, for which, in test [1], the parasite load remaining is 22.9% (inactive) and the viability is 56.5%. The inhibition in test [2] was 1% (inactive). The fluorescence ratio (interference) in test [3] was 0.9 (inactive). For the same compound, the nuclear beta-catenin stimulation in test [4] (at 10 µM) is 1.1% (inactive). Further, the nuclear beta-catenin stimulation in test [4] (stimulation, at 2 µM) was -0.6%.

As for `CN(C)[C@@H]1C(=O)C(C(N)=O)=C(O)[C@@]2(O)C(=O)C3=C(O)c4c(O)ccc(Cl)c4[C@@H](O)[C@H]3C[C@@H]12`, in test [1], the parasite load remaining was 68.4% (inactive) and 96.7% (inactive) and 81.2% (inactive); the viability is 95.5% and 71.1% and 88.6%. The inhibition in test [2] is -3% (inactive). For the same compound, the fluorescence ratio (interference) in test [3] was 1 (inactive). For the same compound, the nuclear beta-catenin stimulation in test [4] (at 10 µM) was 6.3% (inactive). Also, the nuclear beta-catenin stimulation in test [4] (stimulation, at 2 µM) is 4.3%.

As for `CNC1(C)C2CCC(C2)C1(C)C` (centres undefined), in test [1], the parasite load remaining is 95.9% (inactive) and 84% (inactive). Also, in test [1], the viability is 76% and 101%. Further, in test [2], the inhibition was 0% (inactive). The fluorescence ratio (interference) in test [3] was 0.9 (inactive). For the same compound, the nuclear beta-catenin stimulation is 0.3% (inactive) in test [4] (at 10 µM) and -2.6% in test [4] (stimulation, at 2 µM).

Take `COC(=O)[C@H]1[C@H]2C[C@@H]3c4[nH]c5cc(OC)ccc5c4CCN3C[C@H]2C[C@@H](OC(=O)c2cc(OC)c(OC)c(OC)c2)[C@@H]1OC`: in test [1], the parasite load remaining was 23.5% (inactive) and 21.7% (inactive) and 13.3% (active); the viability was 102% and 74.9% and 89.3%. The inhibition in test [2] was -4% (inactive). Moreover, the fluorescence ratio (interference) in test [3] was 1 (inactive). Further, in test [4] (at 10 µM), the nuclear beta-catenin stimulation is 1.8% (inactive). Moreover, the nuclear beta-catenin stimulation in test [4] (stimulation, at 2 µM) came to 2.2%.

`C[C@]12CC[C@@H]3c4ccc(O)cc4CC[C@H]3[C@@H]1CCC2=O`: in test [1], the parasite load remaining is 74.7% (inactive) and 24.8% (inactive); the viability is 91.5% and 73.5%. The inhibition in test [2] is -4% (inactive). Also, the fluorescence ratio (interference) in test [3] is 1 (inactive). The nuclear beta-catenin stimulation in test [4] (at 10 µM) is 2.2% (inactive). The nuclear beta-catenin stimulation in test [4] (stimulation, at 2 µM) was -0.2%.

Consider `Cc1cc2c(C(C)C)c(O)c(O)c(C=O)c2c(O)c1-c1c(C)cc2c(C(C)C)c(O)c(O)c(C=O)c2c1O`, for which, in test [1], the parasite load remaining was 56.7% (inactive) and the viability turned out to be 83.7%. Further, the inhibition in test [2] is -1% (inactive). In addition, in test [3], the fluorescence ratio (interference) was 0.9 (inactive). For the same compound, the nuclear beta-catenin stimulation in test [4] (at 10 µM) is 64.5% (active). The nuclear beta-catenin stimulation in test [4] (stimulation, at 2 µM) amounted to 6.3%.

Take `O=C(Nc1ccc([N+](=O)[O-])cc1Cl)c1cc(Cl)ccc1O`: the parasite load remaining in test [1] is -1.67% (inactive) and -1.04% (inactive) and -2.1% (inactive). For the same compound, in test [1], the viability is 26.1% and 53.7% and 67.1%. For the same compound, in test [2], the inhibition was -2% (inactive). Further, the fluorescence ratio (interference) in test [3] was 1 (inactive). Further, the nuclear beta-catenin stimulation in test [4] (at 10 µM) is 56.2% (active); in test [4] (stimulation, at 2 µM), 33.1%.

For the compound `NC(N)=NC(=O)Cc1c(Cl)cccc1Cl`, the parasite load remaining in test [1] is 29.4% (inactive) and 52.8% (inactive) and 54.1% (inactive). The viability in test [1] was 118% and 76.4% and 154%. Besides, the inhibition in test [2] is 1% (inactive). The fluorescence ratio (interference) in test [3] was 1 (inactive). Further, the nuclear beta-catenin stimulation in test [4] (at 10 µM) was -0.4% (inactive); in test [4] (stimulation, at 2 µM), 2.6%.

Take `O=NN(CCCl)C(=O)NCCCl`: in test [1], the parasite load remaining was 30.7% (inactive) and the viability amounted to 104%. In addition, the inhibition in test [2] is -4% (inactive). In addition, the fluorescence ratio (interference) in test [3] is 1 (inactive). Also, in test [4] (at 10 µM), the nuclear beta-catenin stimulation is 4.9% (inactive). Besides, the nuclear beta-catenin stimulation in test [4] (stimulation, at 2 µM) is 1.3%.

On to `O=C(O)CCCCCCCC(=O)O`, for which, in test [1], the parasite load remaining was 102% (inactive) and 78.4% (inactive); the viability is 69% and 83.5%. The inhibition in test [2] was 0% (inactive). In test [3], the fluorescence ratio (interference) is 0.9 (inactive). Further, the nuclear beta-catenin stimulation in test [4] (at 10 µM) is 0.3% (inactive). The nuclear beta-catenin stimulation in test [4] (stimulation, at 2 µM) is -0.5%.

As for `CC(=O)OC(C)C[N+](C)(C)C` (centres undefined), in test [1], the parasite load remaining is 94% (inactive) and 73.8% (inactive) and 58% (inactive); the viability was 94.5% and 73.8% and 92.8%. Also, in test [2], the inhibition was -2% (inactive). Besides, in test [3], the fluorescence ratio (interference) was 0.9 (inactive). Besides, the nuclear beta-catenin stimulation in test [4] (at 10 µM) was 1.5% (inactive). Moreover, the nuclear beta-catenin stimulation in test [4] (stimulation, at 2 µM) was found to be 3.2%.

The values are drawn from PubChem BioAssay.
